Assay results reported in PubChem BioAssay AID504329 (Southern Research Specialized Biocontainment Screening …, 2011).
The campaign covered roughly 340,000 compounds. About 1,000 (0.29%) were called active. Rule as the data show it: inconclusive = inhibition above about 27% without an active follow-up result; inactive = below that. A selection follows. Results with a measured potency or affinity are listed apart.

Test: NS1A inhibition, H1N1 influenza, cell based functional assay (AID 504329)
Details: percent inhibition, at 12.5 µM, stronger effect = higher value

Row | Structure (SMILES) | inhibition
1 | Cc1cc(NC(=O)CC(C)C)c(=O)n(Cc2c(F)cccc2Cl)c1 | -1.36% (inactive)
2 | Cc1ccc(S(=O)(=O)N2CCN(C(=O)CC3CCCC3)CC2)cc1 | 2.13% (inactive)
3 | Cc1cc(C)c2nc(SCC(=O)NNC(=O)c3ccco3)c(C)cc2c1 | -0.91% (inactive)
4 | Cc1ccc(S(=O)(=O)N2CCCCC2)cc1C(=O)N1CCCCCC1 | -15.6% (inactive)
5 | CCOC(=O)C1CCN(C2CCN(C(=O)c3oc4c(F)cccc4c3C)CC2)CC1 | -2% (inactive)
6 | Cc1ccc(S(=O)(=O)N(CCC(=O)NCc2ccccc2F)c2ccccc2)cc1 | -14.3% (inactive)
7 | CC(=O)c1ccc(NC(=O)Nc2ccc(Br)cc2C)cc1 | 1.12% (inactive)
8 | C=C(C)COc1ccc(-c2[nH]ncc2Oc2ccccc2OC)c(O)c1 | -3.04% (inactive)
9 | O=[N+]([O-])c1ccccc1/C=N\N1CCN(c2ccccc2)CC1 | 17% (inactive)
10 | O=[N+]([O-])c1ccccc1/C=C/C=N/N1CCCCC1 | 4.44% (inactive)
11 | O=C(O)c1ccc2c(c1Nc1ccccc1)C(=O)c1ccccc1C2=O | 16.9% (inactive)
12 | O=C1c2ccccc2-c2c1cccc2C(=O)N1CCCCC1 | -10.6% (inactive)
13 | O=C1c2ccccc2C(=O)c2c1ccc(C(=O)N1CCCCC1)c2NCCO | 21.2% (inactive)
14 | O=C1c2ccccc2-c2c1cccc2C(=O)N1CCCCCC1 | -0.29% (inactive)
15 | CCNc1c(C(=O)O)ccc2c1C(=O)c1ccccc1C2=O | 10.3% (inactive)
16 | CCN(CCN(C)C)C(=O)c1ccc2c(c1NCCO)C(=O)c1ccccc1C2=O | 12.9% (inactive)
17 | CC1CC(C)CN(C(=O)c2cccc3c2-c2ccccc2C3=O)C1 (stereo not drawn) | -15% (inactive)
18 | CC1CCCN(C(=O)CN2C(=O)c3ccccc3C2=O)C1 (stereo not drawn) | -0.8% (inactive)
19 | CCOC(=O)c1sc(C)c2c(=O)n(CCCN3CCOCC3)cnc12 | -0.01% (inactive)
20 | Cc1cc(C(=O)NCc2cccnc2)n(-c2ccccc2)n1 | 24.2% (inactive)
21 | CC(C)(C)OC(=O)N[C@H](C(=O)OC(C)(C)C)c1ccc(C(F)(F)F)cc1 | 8.11% (inactive)

Row | Structure (SMILES) | inhibition
22 | COC(=O)CNC(=O)Cn1c(=O)n(Cc2ccc(F)cc2)c(=O)c2sccc21 | 0.76% (inactive)
23 | COc1ccc(CCC(=O)NCCS(=O)(=O)N2CCN(c3ccc(OC)cc3)CC2)cc1 | 1.44% (inactive)
24 | COC(=O)c1sc2ncccc2c1OCc1cccc(Cl)c1 | 1.6% (inactive)
25 | Cc1cc(C)cc(OCC(=O)Nc2nonc2NC(=O)COc2cc(C)cc(C)c2)c1 | -4.28% (inactive)
26 | Nn1c(SC/C=C/c2ccccc2)nnc1-c1ccncc1 | -1.07% (inactive)
27 | Nn1c(SC/C=C/c2ccccc2)nnc1-c1cccnc1 | -6.35% (inactive)
28 | CN(c1ncc(C(F)(F)F)cc1Cl)N1C(=O)c2cccc(N)c2C1=O | -4.28% (inactive)
29 | COc1ccccc1N1CCN(C(=O)c2sc3ncn(CC(=O)N4CCC(C)CC4)c(=O)c3c2C)CC1 | 6.39% (inactive)
30 | CN(Cc1nc(CC2CC2)no1)CC12CC3CC(CC(C3)C1)C2 | -6.9% (inactive)
31 | O=C(c1ccc(O)cc1)c1ccc(C(=O)c2ccc(O)cc2)cc1 | -19.1% (inactive)
32 | O=C(c1ccc(O)cc1)c1ccc(Cl)cc1 | -10.1% (inactive)
33 | CCOCCCNC(=O)C1c2ccccc2C(=O)N2CCc3ccccc3C12 (stereo not drawn) | 24.7% (inactive)
34 | CC(C)Nc1ccccc1 | -4.73% (inactive)
35 | Nc1ccccc1Nc1ccccc1 | 18.3% (inactive)
36 | Cc1ccc(Nc2ccccc2)cc1 | 9.38% (inactive)
37 | COc1ccc(Nc2cccccc2=O)cc1 | -2.41% (inactive)
38 | Cc1ccc(Nc2cccccc2=O)cc1 | -5.45% (inactive)
39 | COc1ccc(Nc2cccc3ccccc23)cc1 | -1.24% (inactive)
40 | CC(=O)Nc1ccc(Nc2ccccc2)cc1 | -4.36% (inactive)
41 | COc1ccccc1Nc1ccc(N)cc1 | 10.9% (inactive)
42 | CC(CN1CCN(C)CC1)OC(=O)c1cccc(F)c1 (stereo not drawn) | -2.72% (inactive)

Row | Structure (SMILES) | inhibition
43 | COc1cc(OC)c(CN2CCC(Cc3ccccc3)CC2)cc1Br | -20.9% (inactive)
44 | COc1ccc(NC(=O)CSc2nc3[nH]ncc3c(=O)[nH]2)cc1OC | -0.08% (inactive)
45 | COc1cccc(CNc2nc3nc(C)c(Cl)c(C)n3n2)c1 | 0.89% (inactive)
46 | CCc1nnc(NC(=O)COC(=O)c2cc(OC)cc(OC)c2)s1 | 1.22% (inactive)
47 | CCc1ccc(NC(=O)C2CCN(c3ncnc4c3nc3n4CCCCC3)CC2)cc1 | -5.69% (inactive)
48 | CCOc1ccc2oc(C(=O)N(Cc3nnc(-c4ccccc4Cl)o3)C3CC3)c(C)c2c1 | -5.39% (inactive)
49 | CC(C)c1ccc(CNC(=O)CSCC(=O)Nc2ccc3ccccc3c2)cc1 | 1.48% (inactive)
50 | CCc1nn(CC(=O)NC2CCN(Cc3ccccc3)CC2)c(=O)c2cc3cc(F)ccc3n12 | 0.23% (inactive)
51 | Cc1cc(C)c(NC(=O)CS(=O)CC(=O)Nc2ccc(-n3cnnn3)c(C)c2)c(C)c1 (stereo not drawn) | -3.45% (inactive)
52 | C/C(=C/c1ccccc1)C(=O)N1CCN(c2ccc(F)cc2)CC1 | -28.5% (inactive)
53 | c1ccc(Nc2ccc(Nc3ccccc3)cc2)cc1 | 26.8% (inactive)
54 | c1ccc(Nc2ccccc2)cc1 | -1.53% (inactive)
55 | CC(C)c1nc(SCC(=O)N2CCCCCC2)c2c(=O)n(C)c(=O)n(C)c2n1 | -2.22% (inactive)
56 | COc1ccc(CNCCC(c2ccc(OC)cc2)c2ccccc2OC)cc1 (stereo not drawn) | -0.73% (inactive)
57 | COc1ccc(C(CCNCc2ccc(OC(C)C)cc2)c2ccccc2OC)cc1 (stereo not drawn) | 3.25% (inactive)
58 | COc1ccc(CNCCC(c2ccc(OC(C)C)cc2)C(C)C)cc1OC (stereo not drawn) | 5.92% (inactive)
59 | COc1ccc(C(CCNCc2ccc(N(C)C)cc2)c2ccccc2)cc1 (stereo not drawn) | 25.2% (inactive)
60 | COc1ccccc1C(CCNCc1ccccc1)c1ccc(OC(C)C)cc1 (stereo not drawn) | 11.1% (inactive)
61 | COc1ccc(CNCCC(c2ccc(OC(C)C)cc2)c2ccccc2OC)cc1 (stereo not drawn) | 13.4% (inactive)
62 | O=C(CCc1c[nH]c2ccccc12)NCc1cccc(Cl)c1 | 15.9% (inactive)
63 | Cc1cc(=O)oc2cc(OCC(=O)Nc3c(C)n(C)n(-c4ccccc4)c3=O)c(Cl)cc12 | -7.09% (inactive)
